Compound activity: PubChem, National Center for Advancing Translational Sciences (NCATS)
Rows were chosen to be rich in hits. Some 7.3% of all compounds tested hit in one or more screens of this group.
FLuc modulator = qHTS profiling assay for firefly luciferase inhibitor/activator using purifed enzyme and Km concentrations of substrates (counterscreen for miR-21 project). 360,000 compounds, 6.9% hits. Luciferin 4-monooxygenase (Photinus pyralis), P08659. Potency, µM (highest dose often 57.5 µM), actives largely listed as inhibitors. purified FLuc, Km substrates, luminescence inhibition; also: nearly all actives have a fitted effect of over 55% in size
Target sequence (P08659 whole entry, looked up): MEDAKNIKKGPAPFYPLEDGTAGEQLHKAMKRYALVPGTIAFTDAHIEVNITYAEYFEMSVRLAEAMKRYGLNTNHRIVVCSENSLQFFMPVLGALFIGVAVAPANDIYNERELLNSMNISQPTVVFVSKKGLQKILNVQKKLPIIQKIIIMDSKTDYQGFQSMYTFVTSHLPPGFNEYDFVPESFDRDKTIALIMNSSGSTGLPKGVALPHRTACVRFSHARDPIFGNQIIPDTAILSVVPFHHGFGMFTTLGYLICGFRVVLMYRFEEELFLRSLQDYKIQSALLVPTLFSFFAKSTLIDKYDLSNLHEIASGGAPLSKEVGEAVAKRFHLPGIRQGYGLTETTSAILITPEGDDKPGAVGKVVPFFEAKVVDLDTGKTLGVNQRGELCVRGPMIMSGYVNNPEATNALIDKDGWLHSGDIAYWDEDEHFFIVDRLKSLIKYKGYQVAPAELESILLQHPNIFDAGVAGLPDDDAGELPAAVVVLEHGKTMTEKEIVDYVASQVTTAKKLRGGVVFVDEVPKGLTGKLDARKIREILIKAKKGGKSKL
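Biochemical qHTS of compounds, final roughly 60 µM downward over six points, against 10 nM purified firefly luciferase using Km concentrations of substrates (10 uM D-luciferin, 10 uM ATP) in Tris acetate pH 7.5 buffer; luminescence output.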
SMN2 splice up = qHTS Assay for Enhancers of SMN2 Splice Variant Expression | HEK293 SMN2-luciferase splicing reporter, luminescence, 30-36 h | Potency, µM (series often up to 46.1 µM), actives largely listed as activators | 210,000 compounds, 2.8% hits; also: nearly all actives have a fitted effect of over 55% in size
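HEK293 cells carry an SMN2 minigene-luciferase reporter in which exon 7 inclusion puts luciferase in frame. Cells were seeded at 2000 cells/well, attached for 10-12 hours, then exposed to compounds for 30-36 hours at 37C before ONE-Glo luminescence.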
NPC1 prom act = qHTS Assay for NPC1 Promoter Activators | Huh7 NPC1 promoter luciferase reporter, 24 h | Potency, µM (series often up to 9.22 µM), most hits filed as activators | 320,000 compounds, 2.4% hits | AID 485313, 2010; also: nearly all actives have a fitted effect of over 60% in size
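Luminescence from an NPC1 promoter-driven luciferase reporter in stably transfected Huh7 cells was measured after 24 h compound treatment at 37 °C, followed by 10 min ambient incubation with luciferase detection reagent.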
Rab9 prom act = qHTS Assay for Rab9 Promoter Activators; Potency, µM (titrated, usually from 9.22 µM), most hits filed as activators; 320,000 compounds, 2.8% hits; Huh7 Rab9 promoter-luciferase reporter, luminescence, 24 h; AID 485297, 2010; also: nearly all actives have a fitted effect of over 60% in size
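Stable Rab9-luc Huh7, 1500 cells/well, 2 h settle; cmpd in DMSO, 24 h, 37 °C/5% CO2; luciferase reagent 10 min RT; luminescence.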
KinaseGlo FLuc = Counterscreen for Luciferase (Kinase-Glo TM) Inhibition | Kinase-Glo luciferase, ATP luminescence, 8 min | Potency, µM (titrated, usually from 38.3 µM), hits mostly inhibitors | 200,000 compounds, 0.28% hits | AID 1379, 2008; also: nearly all actives have a fitted effect of over 60% in size
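Compounds were added to a substrate mix at pH 7.2 (50 mM imidazole, 10 uM ATP, within the enzyme's linear range), followed by Kinase-Glo detection reagent; luminescence was measured after 8 minutes at ambient temperature.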
ELG1 genotoxic = qHTS screen for small molecules that induce genotoxicity in human embryonic kidney (HEK293T) cells expressing luciferase-tagged ELG1; HEK293T ELG1-luciferase reporter, luminescence, 16 h; Potency, µM (series often up to 46 µM), actives largely listed as activators; 330,000 compounds, 1.3% hits; AID 504466, 2011; also: nearly all actives have a fitted effect of over 60% in size
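16 hr compound incubation (37 °C, 5% CO2) of HEK293T cells carrying luciferase-tagged ELG1; luciferase then measured by ONE-Glo luminescence after 30 min at RT.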
Numbers stand for hits. Calls follow the shape of the dose curve; as a rule, active = well fitted curve in the direction sought with a large enough effect; inconclusive = small, poorly fitted or top-dose-only effect, or another doubt; inactive = no such curve, though single readings can be large; an effect the other way counts as inactive or inconclusive.

Cc1nc2c(-c3ccccc3)c(C)nn2c(N)c1-c1ccccc1 was read as FLuc modulator 1.1µM, SMN2 splice up 13µM, NPC1 prom act 2.2µM, Rab9 prom act 1.6µM, KinaseGlo FLuc inactive and ELG1 genotoxic inconclusive.
`O=C(O)COc1ccc(/C=C/c2ccc3cccc([N+](=O)[O-])c3n2)cc1` gave FLuc modulator 2.69µM, SMN2 splice up inactive, NPC1 prom act inactive, Rab9 prom act inactive, KinaseGlo FLuc inactive and ELG1 genotoxic inactive.
`C=CCn1cccc(C(=O)Nc2ccc(OC)c(Cl)c2)c1=O` gave FLuc modulator 19µM, NPC1 prom act inconclusive, Rab9 prom act inconclusive and ELG1 genotoxic inactive.
For CCCCc1nc2cc(C(=O)N3CCNC(=O)C3)ccc2o1 the results were FLuc modulator inactive, NPC1 prom act inactive, Rab9 prom act inactive and ELG1 genotoxic inactive.
`CCc1nnc(SCC(=O)N(CC)c2ccccc2)c2cc3oc(C)cc3n12` gave FLuc modulator inactive.
Screening COc1ccccc1C(=O)NC1(C(F)(F)F)C(=O)Nc2c1c(=O)[nH]c(=O)n2-c1ccccc1 (stereo not given) returned FLuc modulator inactive and SMN2 splice up inactive.
`O=C(Nc1nc(-c2ccc(Cl)cc2)cs1)C1CCCO1` (stereo not given) gave FLuc modulator 15µM, SMN2 splice up inactive, NPC1 prom act inactive, Rab9 prom act inconclusive, KinaseGlo FLuc inactive and ELG1 genotoxic inconclusive.
For CCc1ccc(S(=O)(=O)c2cn(C)c3cc(N4CCC(C)CC4)c(F)cc3c2=O)cc1 the results were FLuc modulator inactive.
Screening COc1ccc(-c2nc3ccccn3c2CN2CCN(c3ccccc3F)CC2)cc1 returned FLuc modulator 17µM, SMN2 splice up inactive, NPC1 prom act inactive, Rab9 prom act inactive, KinaseGlo FLuc inactive and ELG1 genotoxic inactive.
CCC(=O)N/N=C/c1ccc(-c2ccc(Cl)cc2)o1 was read as FLuc modulator 15µM, NPC1 prom act inactive, Rab9 prom act inactive, KinaseGlo FLuc inactive and ELG1 genotoxic inactive.
Screening C/C=C/C=C/C(=O)N1CC2(CC(c3cccc(NC(=O)CCCCC)c3)=NO2)C[C@H]1C(N)=O (stereo not given in full) returned FLuc modulator inactive, NPC1 prom act inactive, Rab9 prom act inactive and ELG1 genotoxic inactive.
Screening O=[N+]([O-])c1cccc(NC(=S)N2CCCC2)c1 returned FLuc modulator inactive, NPC1 prom act inactive, Rab9 prom act inactive and ELG1 genotoxic inactive.
Screening O=c1[nH]c(SCc2ccc(Cl)cc2)nc2ccsc12 returned FLuc modulator 6µM, SMN2 splice up inconclusive, NPC1 prom act inactive, Rab9 prom act inconclusive, KinaseGlo FLuc inactive and ELG1 genotoxic inactive.
CCOc1ccc(CCNC(=O)c2cnc3c(-c4ccc(F)cc4)c(C)nn3c2C)cc1OCC was read as FLuc modulator inactive.
Screening O=C(CCCc1ccccc1)N1CCc2ccccc21 returned FLuc modulator 2.1µM, SMN2 splice up 11µM, NPC1 prom act 1.1µM, Rab9 prom act 0.45µM, KinaseGlo FLuc inactive and ELG1 genotoxic 2.1µM.
`Cc1cc(C)cc(NC(=O)c2cc(S(=O)(=O)N3CCOCC3)cn2C)c1` gave FLuc modulator inactive.
Screening CC1CCCCC1NC(=O)/C=C/c1nc2ccccc2s1 (stereo not given) returned FLuc modulator inconclusive, SMN2 splice up inactive, NPC1 prom act inactive, Rab9 prom act inactive, KinaseGlo FLuc inactive and ELG1 genotoxic inactive.
`COC(=O)Cc1ccc(NC(=O)c2cccs2)cc1` gave FLuc modulator 21µM, SMN2 splice up 11µM, NPC1 prom act inconclusive, Rab9 prom act 2.8µM, KinaseGlo FLuc inactive and ELG1 genotoxic inactive.
CCOC(=O)c1sc2cccc(F)c2c1S(=O)(=O)N1CCN(c2cccc(Cl)c2)CC1 was read as FLuc modulator inactive.
COc1ccc(OC)c(/C=N/Nc2nncn2/N=C/c2cc(OC)ccc2OC)c1 was read as FLuc modulator 15µM, SMN2 splice up inactive, NPC1 prom act inactive, Rab9 prom act inactive, KinaseGlo FLuc inactive and ELG1 genotoxic inactive.
